Screens (PubChem)
Efflux pump mplx = blocks antifungal efflux pumps in multiplex yeast assay | S. cerevisiae Candida pump triplex, Nile Red efflux | actives 0.44% (n = 330,000) | inhibition, % at 10 µM | AID 485275;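 active means plate passing quality check with inhibition over a set limit, or well fluorescence over plate mean plus 4 SD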;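 further: Nile Red retained in pooled yeast measured as flow cytometry median fluorescence; 0% = buffer negative control and 100% = Enniatin B positive control; higher means more Nile Red kept so more efflux inhibition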
SKN-1 block = inhibitors of C. elegans SKN-1; actives 0.49% (n = 360,000); inhibition, % at 21.8 µM; AID 624304; C. elegans VP596 Pgst-4::GFP/RFP ratio, acrylamide-induced, 24 h;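 active means interference check ratio from 0.5 to 1.5 plus GFP to RFP signal ratio inhibition reaching or exceeding a fixed threshold, cut at about 30% in these data, passing the limit was not always enough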
SUMO Mot1 rescue = inhibitors of SUMOylation pathway: yeast Mot1-301 growth rescue; actives 1% (n = 320,000); S. cerevisiae Mot1-301 growth rescue, ATP luminescence, 38.5C; percent above DMSO median, 100 means doubled; AID 2716; growth rescue, % at 18.8 µM;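 active means every valid replicate shows activation above 250% relative to neutral control wells; inactive means the rest, any valid replicate at or below 250%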;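 further: OY570 slx delta 5 strain wells were the positive control but not used for scaling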
HGIII-sPLA2 inh = Blocks human group III sPLA2 activity. inhibition, % at 12.2 µM. actives 0.56% (n = 370,000). Q9NZ20. QFRET BODIPY PC-A2 liposome hydrolysis, fluorescence. AID 743126;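 active means inhibition above mean plus 3 SD of compounds lying within the high and low control bounds, cut at about 19% in these data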;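 further: 0% = median of test compound wells and 100% = no enzyme DMSO wells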
Target sequence (Q9NZ20 whole entry, looked up): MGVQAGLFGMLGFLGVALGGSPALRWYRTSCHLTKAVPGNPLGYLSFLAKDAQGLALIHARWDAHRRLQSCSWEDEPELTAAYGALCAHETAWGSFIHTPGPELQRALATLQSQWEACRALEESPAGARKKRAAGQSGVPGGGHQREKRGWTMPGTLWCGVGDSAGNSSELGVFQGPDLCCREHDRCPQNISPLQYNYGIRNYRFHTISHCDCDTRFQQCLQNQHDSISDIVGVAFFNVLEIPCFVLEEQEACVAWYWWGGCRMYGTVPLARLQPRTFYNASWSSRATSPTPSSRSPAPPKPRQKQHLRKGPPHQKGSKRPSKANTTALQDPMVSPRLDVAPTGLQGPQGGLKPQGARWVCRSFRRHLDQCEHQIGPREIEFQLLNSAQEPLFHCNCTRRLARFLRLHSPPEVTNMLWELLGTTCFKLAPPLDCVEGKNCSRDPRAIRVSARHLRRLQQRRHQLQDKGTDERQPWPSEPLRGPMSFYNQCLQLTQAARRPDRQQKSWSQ
An asterisk follows results filed as active; nt = no result shown; + = active, no number. Shown are actives, neighbours in structure and some others; about 2.2% of the full set was active somewhere.

SMILES	Efflux pump mplx	SKN-1 block	SUMO Mot1 rescue	HGIII-sPLA2 inh
CCCNC(=O)c1ccc(CN2CCc3ccccc3C2)cc1	0	-13	-20	5
O=C(Nc1ccc(Oc2cccc(C(F)(F)F)c2)nc1)c1ccco1	0	-11	342*	-4
COC(=O)C1=C(C)NC(=S)NC1c1cccc(OC)c1 (centres undefined)	nt	nt	nt	12
CC1CN(CCOc2ccc(Cl)cc2Cl)CC(C)O1 (centres undefined)	0	-1	272*	2
COc1cccc(OCC(=O)Nc2ccncc2)c1	0	-5	-15	10
Cc1cc(C)c(S(=O)(=O)N2CCN(C(=O)c3ccc4c(c3)OCO4)CC2)c(C)c1	0	13	28	-7
Cc1cccnc1Nc1nc(-c2ccc(F)cc2)cs1	0	42*	1	2
CC(=O)N1C[C@@H](CO)[C@@H](N(C)C(=O)/C=C/c2ccccc2)C[C@H]1c1ccccc1	nt	nt	nt	10
Cc1nn(-c2ccccc2)c(N)c1C(c1ccc(C(C)C)cc1)c1c(C)nn(-c2ccccc2)c1N	0	4	409*	3
O=C(C(=O)N1CCN(S(=O)(=O)c2ccc(OC(F)(F)F)cc2)CC1)c1cccc(C(F)(F)F)c1	nt	nt	nt	6
C/C(=N\Nc1ccc(Cl)cc1)c1c(O)cc(C)oc1=O	0	-2	332*	-9
COc1ccc(C2(c3ccc(OC)cc3)NC(=O)N(CC(=O)NC3CCS(=O)(=O)C3)C2=O)cc1 (centres undefined)	0	40*	-1	4
Nc1ccc2c(Cl)cc(Cl)cc2c1	nt	63*	nt	13
Cc1cc(NC(=O)c2cc(-c3ccc(OC(C)C)cc3)nc3ccccc23)no1	0	1	312*	-1
O=S(=O)(NCc1cn(Cc2ccccc2)nn1)c1ccccc1Br	nt	nt	nt	6
COc1cc(/C=C/C(=O)OCC(=O)NCC(=O)Nc2cccc(C)c2C)ccc1OC(F)F	0	26	0	5
Nc1ccn([C@@H]2O[C@H](C(=O)N(CCC3=CCCCC3)CC3CC3)[C@@H](O)[C@H]2O)c(=O)n1	nt	-3	nt	5
COC(=O)c1cc(NC(=O)CC2SC(=Nc3ccccc3)N(CCc3c[nH]c4ccccc34)C2=O)cc(C(=O)OC)c1 (centres undefined)	0	36*	-3	-18
O=S(=O)(c1ccc(F)cc1)N1CCCc2nc(-c3ccc(F)cc3)ccc21	nt	nt	nt	0
O=C(O)c1cc(NN=Nc2ccc(Br)cc2)cc([N+](=O)[O-])c1	0	2	322*	13
Cn1c(=O)c2c(-c3ccccc3)n(Cc3cccnc3)cc2n(C)c1=O	0	-6	290*	-4
CCCOc1ccc(/C(O)=C2/C(=O)C(=O)N(c3cc(C)on3)C2c2ccc(C(=O)OC)cc2)cc1 (centres undefined)	0	40*	9	-11
O=C(NC1CC1)c1cccc(S(=O)(=O)N2CCOCC2)c1	0	-19	-14	6
N#C/C(=C\c1ccc(O)c(O)c1)C(=O)NCCc1ccccc1	0	-14	274*	-3
COc1ccc(/C=N/n2c(-c3ccccc3)n[nH]c2=S)cc1	0	-2	2	13
SMILES	Efflux pump mplx	SKN-1 block	SUMO Mot1 rescue	HGIII-sPLA2 inh
Cc1ccc(NC(=O)c2cccc(N3C(=O)C4C5CCC(C5)C4C3=O)c2)c(C)c1 (centres undefined)	0	1	+	3
Cc1cc(C)c2nc(C(F)(F)F)nc(N3CCN(C(=O)c4ccco4)CC3)c2c1	0	36*	-13	-2
CCOC(=O)CN(C(=O)CNC(=O)c1cccs1)C(C(=O)NC1CCCCC1)c1cccs1 (centres undefined)	0	46*	3	-6
O=C(/C=C\c1ccco1)Nc1nc(-c2ccc3ccccc3c2)cs1	0	39*	-7	-3
CC(C)NCC(=O)NC12CC3CC(CC(C3)C1)C2	0	-12	-9	-4
Cc1ccc2c(c1)C1NC(=S)NC(C)(O2)C1C(=O)Nc1ccc(Cl)cc1 (centres undefined)	0	2	-1	7
Brc1ccc(-c2cn3ccccc3n2)s1	0	84*	6	-5
N#CC(=Cc1cccs1)c1nc(-c2ccc(Cl)cc2)cs1	nt	62*	nt	-7
O=C(Nc1cccc(-c2cccc(Cl)c2)c1)C1CCN(CC2CCOC2)CC1 (centres undefined)	0	13	194	-13
Cn1c(SCC(=O)N2CCOCC2)nnc1-c1ccco1	0	-1	353*	-3
CC(C)(C)NS(=O)(=O)c1ccc(NC(=O)CS(=O)(=O)Cc2ccccc2)cc1	0	7	-7	-39
CNC(=S)NNC(=O)c1ccccc1Cl	0	1	-10	3
COC(=O)[C@]12C[C@H](CC(=O)NCCc3ccccc3OC)C(=O)N(CCC3=CCCCC3)C1=C[C@H](C(C)(C)C)O[C@@H]2C	nt	nt	nt	-17
O=C(NCCN1CCOCC1)c1cc(-c2ccc(F)cc2)nc2ccccc12	0	-21	23	-5
O=C(NC1CCCC1)C(c1ccncc1)N(CC1CCCO1)C(=O)Cn1nnc(-c2cccs2)n1 (centres undefined)	0	-14	4	-9
C(/C=C/c1ccccn1)=C\c1ccccc1	0	64*	7	-8
COc1ccc(S(=O)(=O)Nc2cc3c4c(oc3c3ccccc23)CC(C)(C)CC4=O)cc1	0	35*	-4	-39
Cc1ccc(NC(=O)COC(=O)C2CCC2)cc1S(=O)(=O)N1CCCCC1	0	0	-26	3
O=S(=O)(c1ccccc1)n1c(CN2CCOCC2)nc2ccccc21	nt	nt	nt	0
Nc1sccc1C(=O)NCc1ccccc1	nt	39*	nt	10
NC(=O)c1ccccc1NCC(=O)c1ccc(F)cc1	0	9	0	21*
COc1ccc(NC(=O)CN(C)C(=O)CCCN2C(=O)c3cccc4cccc(c34)C2=O)cc1	0	14	57	-2
CC1=NN(Cc2ccccc2)C(=O)/C1=C\c1ccc(N(C)C)cc1	0	34*	nt	16
COc1ccccc1NC(=S)N(Cc1ccco1)Cc1cc2cc(C)c(C)cc2[nH]c1=O	0	3	4	6
Nc1cc2c(cc1Cl)-c1ccccc1C2	nt	49*	nt	9
SMILES	Efflux pump mplx	SKN-1 block	SUMO Mot1 rescue	HGIII-sPLA2 inh
Cc1ccc(C)c(OCCCN2CCc3ccccc3C2)c1	0	-8	320*	-6
COCCN1C(=O)C(CC(=O)Nc2ccc(C(=O)O)cc2)SC1=Nc1ccccc1 (centres undefined)	0	17	-6	5
NCCc1nnc(SCC(=O)c2ccc(Cl)cc2)o1	0	1	-11	-8
O=C(/C=C/c1cccs1)N1CCc2ccccc21	0	35*	4	-4
Cc1cc(C)n(-c2ccc(C(=O)OC(C)C)cc2)n1	0	-6	2	1
NS(=O)(=O)c1ccc(N=C2C(=O)Nc3ccccc32)cc1	0	-9	1	4
Cc1ccccc1CN1CCCCC(NC(=O)c2c(F)cccc2F)C1=O (centres undefined)	nt	nt	nt	9
C[C@H](CO)N1C[C@H](C)[C@@H](CN(C)C(=O)Oc2ccccc2)OCc2cn(nn2)CCCC1=O	nt	-2	nt	10
